Bioassay records from PubChem.
The list is not random: actives were taken first. Their share in the collection is about 2.9%.
B2AR arrestin – beta2AR (human) beta-arrestin recruitment activity. beta-arrestin recruitment to beta2AR, cell-based reporter. Potency, µM (highest dose often 46.1 µM), without a hit: at the highest dose activation, usual class: activators. 0.02% of 330,000 active; active = well fitted activation curve with a large enough effect;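 also: potency is read from the fitted curve at half-maximal effect; 0% = DMSO controls and full agonism = EC100 isoproterenol or metaproterenol; nearly all actives have a fitted effect of over 65% in size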
D3 antag – antagonists of human D3 dopamine receptor; P35462; D3R cells, DiscoveRx beta-arrestin luminescence, antagonist mode; active compounds read low; max response, negative = inhibition, %; 2.5% of 360,000 active; AID 652054; in the data active = max response below about -50%; also: % is scaled to controls: 0 for no effect and ±100 for the full control effect
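Cells expressing the human receptor were seeded at 1500 cells/well, incubated overnight at 37 degrees C in 5% CO2, then exposed to library compounds with dopamine controls for 90 minutes at 37 degrees C before luminescent detection.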
D3 ag – activates the human D3 dopamine receptor; max activation, %; 0.58% of 410,000 active; P35462; D3R DiscoveRx beta-arrestin cells, luminescence, 90 min; in the data active = max activation above about 30%; also: 0% is about no effect
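Agonist-mode cell screen: cells plated at 1500/well and incubated overnight at 37 °C, then exposed to library compounds for 90 min at 37 °C. Detection reagent was added for 30–60 min at room temperature, and luminescence was read.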
TSHR antag – antagonists of human thyroid stimulating hormone receptor | activity change, negative = inhibition, % at 11.5 µM | TSHR-expressing cells, TSH-stimulated cAMP HTRF, 2 h; active compounds read low | AID 504810 | 0.2% of 330,000 active;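 active = activity change below a set negative limit, meaning inhibition stronger than a set level, cut at about -70% in these data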; also: % is scaled to controls: 0 for no effect and ±100 for the full control effect
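TSHR-expressing cells were treated with compounds, then stimulated with TSH at EC80 (4nM final) for 2 hours at 37 deg C. Cellular cAMP was measured by HTRF competition between lysate cAMP and cAMP-d2 for a cryptate-labelled anti-cAMP antibody.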
* marks the source's active call; other numbers are inactive results.

How did O=C(NC1CCCCC1)c1cc2ccccc2cc1O do in these assays?
B2AR arrestin: -0.7%; D3 antag: -1.2; D3 ag: 2.4; TSHR antag: -18.4

How did CCCn1c2ccccc2c2nc3ccccc3nc21 do in these assays?
B2AR arrestin: 0.1%; D3 antag: -0.2; D3 ag: -0.6; TSHR antag: -8.7

Results for COc1nc2ccccc2nc1N1CCN(Cc2ccc3c(c2)OCO3)CC1 ?
B2AR arrestin: -0.6%; D3 antag: -114.3*; D3 ag: 4.5; TSHR antag: -6.7

How did COc1ccnc(CSC(N)=Nc2ccccc2OC)c1 do in these assays?
B2AR arrestin: 3.2%; D3 antag: -75.1*; D3 ag: -2.7; TSHR antag: 12.8

What do the screens show for `Cc1ccc(C(=O)Nc2cccc(C(=O)NCc3ccccc3)c2)o1`?
B2AR arrestin: -2.7%; D3 antag: -5.6; D3 ag: -15.4; TSHR antag: 3.3

Results for CN(C)c1ccc(-c2ccnc3c2CC(C)(C(=O)Nc2ccc(F)c(Cl)c2)O3)cc1 (centres undefined) ?
D3 antag: -23.7; D3 ag: 69.3*

How did COc1ccc([C@H]2CC(=O)C=C(c3ccc(CNC(=O)OC(C)(C)C)cc3)C2)cc1 do in these assays?
B2AR arrestin: -0.6%; D3 antag: 88.8; D3 ag: 49.3*; TSHR antag: -31.9

How did COc1cccc(Nc2nc(C(N)Cc3ccc(C(F)(F)F)cc3)cs2)n1 (centres undefined) do in these assays?
D3 antag: 18.7; D3 ag: 2.5

What do the screens show for `CCN(Cc1ccccc1OC)CC1CCCN(CCc2cccc(OC)c2)C1` (centres undefined)?
B2AR arrestin: 3.0%; D3 antag: -21.5; D3 ag: -6.5; TSHR antag: -3.9

Results for COc1ccc2nc(N(CCN(C)C)C(=O)c3ccc4ccccc4c3)sc2c1 ?
B2AR arrestin: 0.1%; D3 antag: -62.7*; D3 ag: -1.9; TSHR antag: 6.5

How did O=C(CCC(=O)Nc1ccc(F)cc1)N/N=C/c1ccc(O)cc1O do in these assays?
B2AR arrestin: -0.1%; D3 antag: 2.9; D3 ag: 1.0; TSHR antag: -4.6

Results for O=C(Cn1c(-c2cccs2)cc2ccccc21)N1CCN(c2ccccc2F)CC1 ?
D3 ag: -3.4

Results for COc1ccc(/C=C/C(=O)NC(=S)Nc2ccc(S(=O)(=O)Nc3nccnc3OC)cc2)cc1 ?
B2AR arrestin: 0.1%; D3 antag: -62.1*; D3 ag: -8.7; TSHR antag: -25.6

How did Cc1ccc(C(=O)NCCN2CCC(n3c(=O)[nH]c4ccccc43)CC2)cc1 do in these assays?
D3 antag: -106.4*; D3 ag: -14.6

Results for Cc1ccc(C(=O)N2CCC3(CC2)Oc2ccc(Cl)cc2C(=O)C32CC(c3cccnc3)=NO2)s1 (centres undefined) ?
B2AR arrestin: 5.2%; D3 antag: -20.8; D3 ag: -28.6; TSHR antag: 1.2

How did COc1ccc(Nc2nc(N)nc(CSc3nc(C)cc(C)n3)n2)cc1 do in these assays?
B2AR arrestin: -0.9%; D3 antag: -61.2*; D3 ag: -11.1; TSHR antag: 0.0

What do the screens show for `COc1ccc(-c2nnc(NC(=O)c3ccc4c(c3)OCCO4)o2)cc1`?
B2AR arrestin: -0.8%; D3 antag: 3.3; D3 ag: 18.0; TSHR antag: -94.9*

What do the screens show for `O=C(CN1CCC(C(=O)c2ccc(Cl)cc2)CC1)Nc1ccc2c(c1)OCCO2`?
B2AR arrestin: 0.2%; D3 antag: -76.3*; D3 ag: -26.8; TSHR antag: -2.1

How did O=C(NC1CCCCC1)c1cc(-c2ccccc2O)on1 do in these assays?
B2AR arrestin: -0.5%; D3 antag: -7.8; D3 ag: 0.5; TSHR antag: -80.3*

What do the screens show for `Cc1cccc(C(C)(C)C)c1OCCN1CCCC1`?
B2AR arrestin: -1.5%; D3 antag: -92.9*; D3 ag: -36.3; TSHR antag: 3.5

How did CC(C)c1ccc(NC(=O)c2ccc(=O)n(Cc3ccccc3)c2)cc1 do in these assays?
D3 ag: -0.4

What do the screens show for `CCCCCCCCCCCCN1[C@@H](CC(=O)O)c2cc(C(F)(F)F)ccc2S1(=O)=O`?
D3 antag: 1.8; D3 ag: 36.7*

How did CCCn1nnnc1SCC(=O)NNC(=O)C1CCCCC1 do in these assays?
B2AR arrestin: -0.4%; TSHR antag: 18.8
